Sampled rows, rich in hits. Any-hit rate of the full collection: about 19%.
IL-1B inflam inh: inflammasome signaling inhibition, IL-1 beta readout; THP-1 LPS/ATP IL-1B secretion, AlphaLISA, 16 h; stronger effect = lower value; activity change, % at 57.5 µM; hit rate 4.7% among 360,000; AID 743279; in the data active = activity change below about -50%; inconclusive = mostly about -30% to -49%
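THP-1 cells pretreated 1 hr with compounds (up to 57.5 uM final), then stimulated with LPS (250 ng/mL final) plus ATP (1.25 mM final); secreted IL-1B measured by AlphaLISA after 16 hr, decreased signal indicating inhibition.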
TDP1 cell CPT: growth inhibition of DT40 Tdp1-/-;hTDP1 cells with camptothecin (screen for TDP1 inhibitors); chicken DT40 Tdp1-/-;hTDP1 cells + 20 nM CPT, ATP luminescence, 48 h; Potency, µM (titrated, usually from 46.2 µM), for the others: top-dose activity change, negative = growth inhibition, most hits filed as inhibitors; hit rate 12% among 420,000; AID 686979; also: potency is read from the fitted curve at half-maximal effect; nearly all actives have a fitted effect of over 55% in size
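Cell growth measured by CellTiter-Glo luminescence after a minimum 48 h, 37 C compound exposure with 20 nM CPT in Tdp1-knockout DT40 cells stably expressing hTDP1, seeded 400/well; qHTS titration format.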
HT1080 IDH1KD tx: HT-1080 IDH1 knockdown cell toxicity (counter line). HT-1080 IDH1 knockdown viability, ATP luminescence, 48 h. Potency, µM (series often up to 46.1 µM), for the others: at the top dose activity, negative = toxicity, actives largely listed as cytotoxic. hit rate 2% among 360,000. AID 686971;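 also: potency is read from the fitted curve at half-maximal effect; 0% = DMSO wells and -100% = cell-free medium wells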
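Assay cells: HT-1080 with IDH1 knockdown, 750 per well, RPMI/5% FBS. Exposure: 48 h at 37 °C following 2 h pre-incubation. Read: CellTiter-Glo luminescence; fitted concentration-response, curve class assigned.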
HT1080NT lethal: kills 2HG-producing HT-1080-NT fibrosarcoma cells. HT-1080-NT fibrosarcoma viability, CellTiter-Glo ATP luminescence, 48 h. Potency, µM (top dose mostly 46.1 µM), for inactives: at the highest dose activity, negative = less viability, actives largely listed as cytotoxic. hit rate 1.6% among 360,000;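 also: NT is the 2HG producing partner of a matched IDH1 knockdown line; potency is read from the fitted curve at half-maximal effect; 0% = DMSO-treated cells and -100% = media-only wells without cells; nearly all actives have a fitted effect of over 55% in size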
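Luminescent CellTiter-Glo readout after 48 hours of compound exposure at 37 degrees C defined viability of HT-1080-NT cells. Activity was normalized to DMSO wells and cell-free media wells; concentration-response curves were fitted and assigned curve classes.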
DT40 TDP1 no CPT: qHTS for Inhibitors of human tyrosyl-DNA phosphodiesterase 1 (TDP1): qHTS in cells in absence of CPT | AID 686978, 2013 | DT40 Tdp1-/- hTDP1 cells, no CPT, ATP luminescence, 48 h | hit rate 15% among 420,000 | Potency, µM (highest dose often 46.2 µM), for inactives: at the top dose activity change, negative = growth inhibition, most hits filed as inhibitors; also: potency is read from the fitted curve at half-maximal effect; nearly all actives have a fitted effect of over 55% in size
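Stably hTDP1-transfected Tdp1-null chicken DT40 cells were treated with library compounds minus camptothecin and grown for at least 48 hr at 37 °C, after which cellular ATP was quantified by luminescence.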
ELG1 DNA repair: ELG1-dependent DNA repair inhibition | Potency, µM (series often up to 46.1 µM), without a hit: at the top dose activity change, negative = inhibition, hits mostly inhibitors | HEK293T ELG1-luciferase reporter, luminescence, 16 h; DNA damage induced by 5-fluorouridine | hit rate 2.3% among 330,000; also: potency is read from the fitted curve at half-maximal effect; nearly all actives have a fitted effect of over 55% in size
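HEK293T cells expressing luciferase-tagged ELG1 (2,000/well) received 5-Fluorouridine plus compound or DMSO for 16 hr at 37 °C. Luciferase was read by ONE-Glo luminescence after 30 min at room temperature.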
Numbers without * were called inactive; ? = inconclusive; nt = no result given; [ ] = remark or other dose. Unless noted, calls follow the shape of the dose curve; as a rule, active = well fitted curve in the direction sought with a large enough effect; inconclusive = small, poorly fitted or top-dose-only effect, or another doubt; inactive = no such curve, though single readings can be large; an effect the other way counts as inactive or inconclusive. Unless noted, % is scaled to controls: 0 for no effect and ±100 for the full control effect.

SMILES	IL-1B inflam inh	TDP1 cell CPT	HT1080 IDH1KD tx	HT1080NT lethal	DT40 TDP1 no CPT	ELG1 DNA repair
CC1(C)Cc2c(c(N3CCOCC3)nc3sc(C(=O)Nc4ccc(Cl)cc4)c(N)c23)CO1	-1.1	?	15.0%	14.3%	23.1µM*	0.92µM*
COc1ccc2nc(NC(=O)C3CCCN(S(=O)(=O)c4c(C)noc4C)C3)sc2c1 (stereo not given)	-11.2	?	-17.1%	-26.3%	?	?
COC(=O)CNC(c1ccccc1)c1cc(Br)ccc1N (stereo not given)	30.4	-19.8%	3.9%	-5.9%	?	0.4%
Cn1c(=N)n(CC(O)c2ccco2)c2ccccc21 (stereo not given)	4.6	-4.8%	13.8%	7.1%	-5.7%	5.7%
CN(C)C(=O)c1cccc(-c2cccc(-c3nc(C(=O)NCc4ccccc4)cc4c3[C@H](CCO)N(S(=O)C(C)(C)C)C4)c2)c1 (stereo not given in full)	0.0	?	-18.6%	-16.4%	?	nt
Cc1noc(C)c1S(=O)(=O)NC(=O)C1(C)CCN1C(=O)c1ccc(C2CCCCC2)cc1 (stereo not given)	41.1	6.0%	1.6%	-15.6%	-7.1%	nt
Cc1ccc(Nc2nc(CSc3nnc(-c4cccnc4)n3-c3ccccc3C)cs2)cc1	?	14.6µM*	-14.8%	-10.3%	14.6µM*	-28.8%
O=C(CN1CCCC1)N/N=C/c1c(O)ccc2ccccc12	169.9	?	16.4µM*	?	?	5.17µM*
COc1ccc(C#Cc2c[nH]c(=O)c3cncnc23)cc1OC	nt	-28.5%	-5.1%	-13.4%	-28.9%	nt
CC[N+]1(CC(=O)c2ccc(I)cc2)CCCCC1	nt	?	nt	nt	-19.9%	nt
CCOC(=O)c1ccc(NC(=O)CSc2nncn2-c2cccnc2)cc1	36.6	13.9%	9.7%	7.8%	-20.8%	?
Cc1ccc(NC(=O)COC(=O)CCC(=O)c2ccc(C(C)(C)C)cc2)c([N+](=O)[O-])c1	-1.0	?	17.8%	9.3%	14.6µM*	-0.2%
COC(=O)c1sc(NC(=O)c2ccc([N+](=O)[O-])o2)c(C#N)c1C	?	9.2µM*	-3.4%	-0.1%	6.51µM*	4.61µM*
O=C(NNC(=O)c1ccc(Cl)cc1Cl)c1cnccn1	29.3	?	?	-10.4%	25.9µM*	0.0%
COc1cc2c(-c3cc(Br)ccc3O)nc3c(c(C)nn3-c3ccccc3)c2cc1OC	nt	?	nt	nt	-24.1%	nt
CCOC(=O)c1cc(-c2csc(COc3ccccc3Cl)n2)on1	-24.5	20.6µM*	-17.6%	-1.6%	16.4µM*	-27.9%
Cc1ccc(NC(=S)c2nc3ccccc3[nH]2)cc1	-5.8	13µM*	-22.7%	-9.6%	10.3µM*	?
Cc1cccc(-n2cnc3cc(C(=O)NCCN4CCOCC4)ccc32)c1	?	-14.4%	15.2%	5.2%	-24.7%	nt
N#CCc1ccc(NS(=O)(=O)c2ccc(C3CCCCC3)cc2)cc1	12.1	23.1µM*	?	?	14.6µM*	-0.7%
Cc1cccc(-c2cnc(C(O)c3ccc(Cl)cc3C)[nH]2)c1 (stereo not given)	-7.6	?	?	?	18.4µM*	nt
Cc1c(-c2cccc(NC(=O)c3ccc(F)c(F)c3)c2)nc2ncccn12	nt	?	nt	nt	13µM*	nt
O=C(Nc1ccccc1)c1ccc(S(=O)(=O)N2CCCCC2)cc1	-26.4	-3.8%	-0.3%	-19.3%	?	-12.5%
COc1ccc(CCNS(=O)(=O)c2cc(-c3cc(C)no3)ccc2OC)cc1OC	nt	-17.3%	nt	nt	-16.2%	nt
COc1ccc(CNC(=O)CN(C(=O)CCC(=O)Nc2nccs2)c2ccc3c(c2)OCO3)cc1	5.9	-18.3%	?	-22.5%	-23.9%	-4.5%
CC(=O)c1c(C)[nH]c(C(=O)Nc2ccc(C)c(C)c2)c1C	-25.8	-2.8%	19.5%	?	-1.6%	?
